Three compounds from PubChem BioAssay (EPA / NIEHS) can be followed below.

Details in all cases: mRNA level, 48 h; actives raise or lower the signal
Read-out in experiment [1]: adenosine kinase (ADK) gene, ADK (gene 132)
As to the kind of experiment: LTEA_HepaRG_ADK: Life Technologies and Expression Analysis (LTEA) Assay for adenosine kinase (ADK) gene using HepaRG (AID 2283471). Put shortly:
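Read-out is ADK transcript level measured by qRT-PCR and normalised to three housekeeping genes. Cells are human HepaRG, dosed for 48 h at up to 100 uM in 0.5% DMSO. Gain or loss of signal is fitted against DMSO controls.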

Read-out in experiment [2]: Alpha-fetoprotein (AFP) gene, AFP (gene 174)
As to the kind of experiment: LTEA_HepaRG_AFP: Life Technologies and Expression Analysis (LTEA) Assay for Alpha-fetoprotein (AFP) gene using HepaRG (AID 2283472). Put shortly:
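AFP transcript measured by TaqMan qRT-PCR with three housekeeping genes for normalization, after 48 h chemical treatment of HepaRG cells (top 100 uM, half-log steps, 0.5% DMSO). Gain or loss fitted against vehicle.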

Read-out in experiment [3]: BCL2L11 (gene 10018)
Briefly: LTEA_HepaRG_BCL2L11: Life Technologies and Expression Analysis (LTEA) Assay for Bcl-2 (BCL2L11) gene using HepaRG (AID 2283473). In short, it runs like this:
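Differentiated human HepaRG cells were exposed 48 h in serum-free induction medium to eight half-log concentrations up to 100 uM in 0.5% DMSO, in duplicate. BCL2L11 mRNA was quantified by TaqMan qRT-PCR, normalized to ACTB, GAPDH and POLR2A; induction or repression fitted versus DMSO.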

Read-out in experiment [4]: Apolipoprotein A-V (APOA5) gene, APOA5 (gene 116519)
Briefly: LTEA_HepaRG_APOA5: Life Technologies and Expression Analysis (LTEA) Assay for Apolipoprotein A-V (APOA5) gene using HepaRG (AID 2283474). Put shortly:
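Differentiated HepaRG cells in serum-free induction medium, exposed 48 h in duplicate to eight half-log concentrations topping at 100 uM (0.5% DMSO). APOA5 mRNA by Fluidigm TaqMan qRT-PCR, normalized to ACTB, GAPDH and POLR2A; bidirectional fit versus DMSO.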

Read-out in experiment [5]: Apoptosis regulator Bcl-2 (Homo sapiens) (UniProt P10415)
Briefly: LTEA_HepaRG_BCL2: Life Technologies and Expression Analysis (LTEA) Assay for Bcl-2 gene using HepaRG (AID 2283475). In short, it runs like this:
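qRT-PCR of BCL2 transcript, normalized to three housekeeping genes (ACTB, GAPDH, POLR2A), after 48 h chemical exposure of HepaRG cells; concentrations top 100 uM with half-log dilutions, 0.5% DMSO vehicle, duplicates; changes up or down fitted relative to vehicle.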

Read-out in experiment [6]: Bcl-2 (BID) gene, BID (gene 637)
Briefly: LTEA_HepaRG_BID: Life Technologies and Expression Analysis (LTEA) Assay for Bcl-2 (BID) gene using HepaRG (AID 2283476). In short, it runs like this: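 Duplicate 48 h treatments of HepaRG cells in serum-free induction medium spanned 100 uM downward in half-log steps, 0.5% DMSO. Transcript change quantified by qRT-PCR against three housekeeping genes, fitted up or down versus DMSO.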

Read-out in experiment [7]: Caspase-3 (Homo sapiens) (UniProt P42574)
Briefly: LTEA_HepaRG_CASP3: Life Technologies and Expression Analysis (LTEA) Assay for cysteine-aspartic acid protease (CASP3) using HepaRG (AID 2283477). Put shortly: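 Differentiated HepaRG cells, plated 48 h, were treated in duplicate in serum-free induction medium for 48 h with eight half-log concentrations up to 100 uM in 0.5% DMSO. CASP3 mRNA measured by qRT-PCR, normalized to ACTB, GAPDH, POLR2A.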

Read-out in experiment [8]: Cytochrome P450 (CYP24A1), CYP24A1 (gene 1591)
Briefly: LTEA_HepaRG_CYP24A1: Life Technologies and Expression Analysis (LTEA) Assay for Cytochrome P450 (CYP24A1) using HepaRG (AID 2283478). In short, it runs like this: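 HepaRG cells plated 48 h, then exposed in duplicate in serum-free induction medium for 48 h to 8-point half-log series from 100 uM in 0.5% DMSO. CYP24A1 mRNA by Fluidigm qRT-PCR, normalized to ACTB, GAPDH, POLR2A; bidirectional fit versus DMSO.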

Read-out in experiment [9]: Cytochrome P450 (CYP1A2), CYP1A2 (gene 1544)
Briefly: LTEA_HepaRG_CYP1A2: Life Technologies and Expression Analysis (LTEA) Assay for Cytochrome P450 (CYP1A2) using HepaRG (AID 2283479). Put shortly: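 Differentiated human HepaRG cells in serum-free induction medium exposed 48 hours in duplicate to 8 half-log concentrations from 100 uM, 0.5% DMSO. CYP1A2 mRNA quantified by qRT-PCR, normalized to ACTB, GAPDH and POLR2A; bidirectional fitting versus DMSO.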

Read-out in experiment [10]: cysteine-aspartic acid protease (CASP8), CASP8 (gene 841)
As to the kind of experiment: LTEA_HepaRG_CASP8: Life Technologies and Expression Analysis (LTEA) Assay for cysteine-aspartic acid protease (CASP8) using HepaRG (AID 2283480). In short, it runs like this: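 qRT-PCR readout of CASP8 mRNA, normalized to three housekeeping genes, after 48 h chemical exposure of HepaRG cells; 8-point half-log series, top 100 uM, 0.5% DMSO vehicle. Bidirectional curve fitting against DMSO baseline.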

Read-out in experiment [11]: Cytochrome P450 (CYP2B6), CYP2B6 (gene 1555)
As to the kind of experiment: LTEA_HepaRG_CYP2B6: Life Technologies and Expression Analysis (LTEA) Assay for Cytochrome P450 (CYP2B6) using HepaRG (AID 2283481). In short, it runs like this: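 Differentiated human HepaRG cells in serum-free induction medium, dosed in duplicate for 48 h over 8 half-log concentrations topping at 100 uM (0.5% DMSO). CYP2B6 mRNA measured by TaqMan qRT-PCR, normalized to ACTB, GAPDH, POLR2A; bidirectional fit versus DMSO.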

Read-out in experiment [12]: Cytochrome P450 2C19 (Homo sapiens) (UniProt P33261)
Briefly: LTEA_HepaRG_CYP2C19: Life Technologies and Expression Analysis (LTEA) Assay for CYP2C19 using HepaRG (AID 2283482). In short, it runs like this: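 Differentiated HepaRG cells in serum-free induction medium exposed 48 h in duplicate, 8 concentrations from 100 uM by half-log steps in 0.5% DMSO. CYP2C19 mRNA measured by TaqMan qRT-PCR, normalized to ACTB, GAPDH, POLR2A. Bidirectional fit versus DMSO.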

Read-out in experiment [13]: CYP2C8 (gene 1558)
Briefly: LTEA_HepaRG_CYP2C8: Life Technologies and Expression Analysis (LTEA) Assay for CYP2C8 using HepaRG (AID 2283483). Put shortly: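 HepaRG (human liver line), 48 h chemical exposure, 8-pt half-log series from 100 uM, 0.5% DMSO vehicle. Readout: CYP2C8 transcript by qRT-PCR, housekeeping-normalized. Bidirectional fit vs DMSO baseline.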

Read-out in experiment [14]: CYP2C9 (gene 1559)
As to the kind of experiment: LTEA_HepaRG_CYP2C9: Life Technologies and Expression Analysis (LTEA) Assay for CYP2C9 using HepaRG (AID 2283484). In short, it runs like this:
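HepaRG, 48 h dosing, 8-pt half-log series, top 100 uM, 0.5% DMSO vehicle. Read-out: CYP2C9 transcript by TaqMan qRT-PCR, housekeeping-normalized (ACTB/GAPDH/POLR2A). Gain or loss fitted vs DMSO baseline.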

Read-out in experiment [15]: CYP2E1 (gene 1571)
As to the kind of experiment: LTEA_HepaRG_CYP2E1: Life Technologies and Expression Analysis (LTEA) Assay for CYP2E1 using HepaRG (AID 2283485). Put shortly: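 CYP2E1 transcript measured by Fluidigm qRT-PCR against three housekeeping genes in human HepaRG cells treated 48 h (top 100 uM, half-log steps, 0.5% DMSO vehicle). Gain or loss fitted relative to DMSO baseline.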

Read-out in experiment [16]: CYP4A11 (gene 1579)
Briefly: LTEA_HepaRG_CYP4A11: Life Technologies and Expression Analysis (LTEA) Assay for CYP4A11 using HepaRG (AID 2283486). In short, it runs like this:
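Differentiated HepaRG cells, 48 h after plating, exposed in duplicate for 48 h to 8 half-log concentrations up to 100 uM in 0.5% DMSO in serum-free induction medium. CYP4A11 mRNA measured by TaqMan qRT-PCR, normalized to ACTB, GAPDH and POLR2A.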

Read-out in experiment [17]: Cytochrome P450 3A4 (Homo sapiens) (UniProt P08684)
As to the kind of experiment: LTEA_HepaRG_CYP3A4: Life Technologies and Expression Analysis (LTEA) Assay for CYP3A4 using HepaRG (AID 2283487). Put shortly: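 HepaRG, 48 h exposure, 8-pt CRC from 100 uM (half-log), 0.5% DMSO, duplicates; serum-free induction medium. Readout: CYP3A4 mRNA, qRT-PCR, ACTB/GAPDH/POLR2A normalization. Bidirectional fit vs DMSO.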

Read-out in experiment [18]: DNA damage-inducible transcript 3 (DDIT3), DDIT3 (gene 1649)
As to the kind of experiment: LTEA_HepaRG_DDIT3: Life Technologies and Expression Analysis (LTEA) Assay for DNA damage-inducible transcript 3 (DDIT3) using HepaRG (AID 2283488). In short, it runs like this:
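DDIT3 transcript was quantified by qRT-PCR with ACTB/GAPDH/POLR2A normalization after 48 h chemical treatment of differentiated HepaRG cells in 0.5% DMSO. Dosing was eight-point, half-log, top 100 uM, duplicate wells. Curves fitted bidirectionally versus DMSO.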

Read-out in experiment [19]: Pro-epidermal growth factor (Homo sapiens) (UniProt P01133)
As to the kind of experiment: LTEA_HepaRG_EGF: Life Technologies and Expression Analysis (LTEA) Assay for Epidermal growth factor (EGF) using HepaRG (AID 2283489). In short, it runs like this: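 HepaRG cells (~100,000/well, 48 h pre-culture) exposed in duplicate for 48 h in serum-free induction medium to 8 half-log concentrations up to 100 uM in 0.5% DMSO. EGF mRNA by qRT-PCR, normalized to ACTB/GAPDH/POLR2A; bidirectional fit versus DMSO.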

Read-out in experiment [20]: Early growth response protein 1 (EGR1) transcription factor, EGR1 (gene 1958)
Briefly: LTEA_HepaRG_EGR1: Life Technologies and Expression Analysis (LTEA) Assay for Early growth response protein 1 (EGR1) transcription factor using HepaRG (AID 2283490). In short, it runs like this: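 HepaRG, 48 h exposure, 8-pt half-log series from 100 uM, 0.5% DMSO vehicle; EGR1 transcript by TaqMan qRT-PCR (Fluidigm array), housekeeping-normalized; bidirectional fit relative to DMSO baseline.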

Active and inactive are the calls of the source. Rule for the calls: active = hit-call score of the fitted dose curve at least 0.9, where 1 is the maximum; inactive = score below 0.9.

Chain of Caspase-3 (Homo sapiens) (P42574 whole entry, looked up): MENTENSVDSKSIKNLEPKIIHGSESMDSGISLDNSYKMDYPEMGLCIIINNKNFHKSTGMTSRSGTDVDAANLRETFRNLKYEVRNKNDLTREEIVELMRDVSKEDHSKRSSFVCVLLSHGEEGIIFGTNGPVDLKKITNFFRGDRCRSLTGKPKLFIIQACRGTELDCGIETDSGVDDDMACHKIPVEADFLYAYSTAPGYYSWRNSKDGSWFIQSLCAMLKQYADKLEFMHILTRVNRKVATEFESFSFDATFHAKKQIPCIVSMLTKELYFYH
Chain of Cytochrome P450 3A4 (Homo sapiens) (P08684 whole entry, looked up): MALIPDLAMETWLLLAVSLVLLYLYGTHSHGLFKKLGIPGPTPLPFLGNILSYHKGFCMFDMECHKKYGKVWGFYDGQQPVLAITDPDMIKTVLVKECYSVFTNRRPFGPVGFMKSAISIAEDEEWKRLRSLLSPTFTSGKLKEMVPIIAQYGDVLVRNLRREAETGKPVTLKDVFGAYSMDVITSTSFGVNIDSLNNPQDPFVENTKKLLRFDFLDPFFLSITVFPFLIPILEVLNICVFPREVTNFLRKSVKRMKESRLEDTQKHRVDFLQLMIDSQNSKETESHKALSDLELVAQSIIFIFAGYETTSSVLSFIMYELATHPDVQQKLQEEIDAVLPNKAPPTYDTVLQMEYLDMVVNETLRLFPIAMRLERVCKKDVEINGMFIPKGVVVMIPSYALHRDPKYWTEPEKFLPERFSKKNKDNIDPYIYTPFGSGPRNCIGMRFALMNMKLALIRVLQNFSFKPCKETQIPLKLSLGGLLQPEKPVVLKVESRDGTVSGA
Chain of Cytochrome P450 2C19 (Homo sapiens) (P33261 whole entry, looked up): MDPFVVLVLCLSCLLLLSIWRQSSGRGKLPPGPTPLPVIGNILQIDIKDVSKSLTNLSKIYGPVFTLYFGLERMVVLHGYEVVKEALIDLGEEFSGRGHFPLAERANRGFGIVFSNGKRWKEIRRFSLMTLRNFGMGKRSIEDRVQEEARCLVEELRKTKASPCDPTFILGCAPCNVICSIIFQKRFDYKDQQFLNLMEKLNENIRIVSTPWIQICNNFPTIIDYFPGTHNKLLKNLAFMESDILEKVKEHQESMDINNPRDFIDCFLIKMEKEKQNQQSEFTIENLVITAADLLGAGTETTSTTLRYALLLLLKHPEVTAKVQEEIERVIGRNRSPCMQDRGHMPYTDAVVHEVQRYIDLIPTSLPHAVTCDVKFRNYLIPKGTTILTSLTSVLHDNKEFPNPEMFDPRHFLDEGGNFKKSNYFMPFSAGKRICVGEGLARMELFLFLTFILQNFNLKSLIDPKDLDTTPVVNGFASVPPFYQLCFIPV
Chain of Apoptosis regulator Bcl-2 (Homo sapiens) (P10415 whole entry, looked up): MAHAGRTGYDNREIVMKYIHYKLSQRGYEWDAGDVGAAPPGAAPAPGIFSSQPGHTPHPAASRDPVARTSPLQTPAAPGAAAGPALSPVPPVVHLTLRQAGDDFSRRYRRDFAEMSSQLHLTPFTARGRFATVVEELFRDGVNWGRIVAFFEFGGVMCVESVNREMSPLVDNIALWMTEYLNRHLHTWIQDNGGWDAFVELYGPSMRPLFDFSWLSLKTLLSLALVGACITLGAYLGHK

As to `CCCCCCCCC(=O)O`, the compound was called inactive in [1], in experiment [2], in experiment [3], in [4], in experiment [5] and in [6]. Besides, the result in experiment [7], in experiment [8], in [9], in experiment [10], in experiment [11] and in experiment [12] was inactive. For the same compound, the compound was classed as inactive in experiment [13], in [14], in experiment [15], in [16], in experiment [17] and in experiment [18]. The result in experiment [19] and in experiment [20] was inactive.

For the compound `COCC(C)O` (stereo not given), the compound was classed as inactive in experiment [1], in experiment [2], in experiment [3], in experiment [4], in [5] and in [6]. The call in [7], in experiment [8], in experiment [9], in experiment [10], in [11] and in [12] was inactive. The outcome in [13], in experiment [14], in [15], in experiment [16], in [17] and in [18] was inactive. For the same compound, the compound was called inactive in experiment [19] and in experiment [20].

For the compound `CC[C@H](C)[C@@H](C(=O)O)n1sc2ccccc2c1=O`, the call in [1], in experiment [2], in [3], in experiment [4], in experiment [5] and in experiment [6] was inactive. In addition, the result in experiment [7], in [8], in [10], in [12], in [13] and in experiment [14] was inactive. The compound was classed as inactive in experiment [15], in [16], in experiment [17], in [18], in [19] and in experiment [20]. The AC50 (commonly the concentration at which the activity in the assay is half-maximal) in [9] was 50 µM (active); in experiment [11], 10.1 µM (active).
